Source: PubChem
CYP2C19 inhib: blocks human cytochrome P450 2C19 | P33261 | CYP2C19 Supersomes, luciferin-H EGE luminescence, 30 min | inhibition, % at 5 µM | 96,000 tested, 21% active;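 active = CYP2C19 inhibition above a set limit at 5 µM in the primary screen, cut at about 50% in these data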;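 note: plate controls were negative control wells for no effect and 2.5 mM tranylcypromine positive control for full effect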
Target sequence (P33261 whole entry, looked up): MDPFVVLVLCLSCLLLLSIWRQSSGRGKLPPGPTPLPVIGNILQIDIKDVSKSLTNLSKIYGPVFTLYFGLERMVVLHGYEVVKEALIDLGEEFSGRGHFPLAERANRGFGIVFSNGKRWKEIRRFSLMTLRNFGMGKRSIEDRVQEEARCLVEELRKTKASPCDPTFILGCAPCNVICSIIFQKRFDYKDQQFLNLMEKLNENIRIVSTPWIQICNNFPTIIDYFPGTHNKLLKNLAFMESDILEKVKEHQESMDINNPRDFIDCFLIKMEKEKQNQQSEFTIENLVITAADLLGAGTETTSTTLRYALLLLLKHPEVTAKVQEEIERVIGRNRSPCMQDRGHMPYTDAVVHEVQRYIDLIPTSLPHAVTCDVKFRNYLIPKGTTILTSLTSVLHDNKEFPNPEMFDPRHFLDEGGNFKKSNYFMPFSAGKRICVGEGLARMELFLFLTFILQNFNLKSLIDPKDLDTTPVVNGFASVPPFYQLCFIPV
CYP2C9 inh: inhibitors of human CYP2C9; P11712; CYP2C9 Supersomes, luciferin-H conversion, luminescence; inhibition, % at 5 µM; 96,000 tested, 20% active; AID 777;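 active = blocking of liver enzyme CYP2C9 beyond about 50% at 5 µM, limit read from the data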
CYP2C9 activ: increases human cytochrome P450 2C9 activity. P11712. recombinant CYP2C9, luciferin-H conversion, luminescence; stronger effect = higher value; factor 1 = untreated enzyme, 0 = blocked. activation factor at 5 µM. 96,000 tested, 1.4% active;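 active = activation factor of 2 or more for CYP2C9 at a 5 µM dose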;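 note: 0 = sulfaphenazole-blocked wells and 1 = vehicle-only wells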
EphB4 antag: EphB4-ephrin-B2 interaction antagonism; P54760; inhibition, % at 7 µM; 97,000 tested, 0.15% active; EphB4 LBD / TNYL-RAW-Alexa532 peptide, fluorescence polarization;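 active = inhibition above the screen-wide mean inhibition plus 3 SD, cut at about 15% in these data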;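 note: 0% = DMSO wells and 100% = excess unlabeled TNYL-RAW peptide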
CYP2C19 act: activators of human cytochrome P450 2C19 | recombinant CYP2C19, luciferin-H EGE luminescence; stronger effect = higher value; 0 = fully inhibited enzyme, 1 = untreated enzyme | AID 1025 | activation factor at 5 µM | 96,000 tested, under 10 active;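 active = activation factor of at least 2 at 5 µM in the primary screen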;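 note: 0 = wells with 2.5 mM tranylcypromine and 1 = vehicle-only wells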
Numbers without * were called inactive; x = no result shown. Compounds with a hit are over-represented: about 27% of the library has one in this group of screens.

SMILES	CYP2C19 inhib	CYP2C9 inh	CYP2C9 activ	EphB4 antag	CYP2C19 act
COC(=O)c1c(C)oc2c1cc(NS(=O)(=O)c1cccs1)c1ccccc12	92*	95*	0.1	0	0.1
CN1C(=O)CSc2ccc(NC(=O)N3CCOCC3)cc21	-14	11	0.9	3	1.1
CCOC(=O)n1c(=O)oc2ccc(Cl)cc21	x	x	x	5	x
COc1ccc2c(c1)CC(C1(O)C(=O)Nc3ccccc31)C2=O (stereo not given)	83*	18	0.8	5	0.2
Cc1ccc(S(=O)(=O)NC(=O)Nn2c(C)nnc2C)cc1	-4	10	0.9	-2	1
COC(CNC(=O)CCc1c(C)nc2c(-c3ccc(F)cc3)c(C)nn2c1C)OC	46	41	0.6	2	0.5
OC(COCc1ccccc1)CN1CCN(c2ccccc2)CC1 (stereo not given)	4	-14	1.1	-13	1
CCOCCCNC(=O)c1c[nH]c2ccc(S(=O)(=O)Nc3cccc(OC)c3)cc2c1=O	27	68*	0.3	1	0.7
CC(=O)c1c(C)nc(-c2ccc(Cl)cc2)nc1NC(=O)C(C)C	62*	94*	0.1	-8	0.4
Cc1nc2cc(NC(=O)N3CCN(c4ccccn4)CC3)ccc2o1	-3	8	0.9	2	1
[O-][N+]12CCN(CC1)c1ccccc12	5	10	0.9	-12	0.9
COc1ccccc1N(C(C)=O)c1nc(C)cc(C)c1C#N	x	x	x	9	x
CCCS(=O)(=O)N1CCN(C(=O)c2cccc(OC)c2)CC1	78*	11	0.9	0	0.2
CS(=O)(=O)N1CCc2cc(C(=O)N3CCOCC3)ccc21	8	-5	1.1	5	0.9
Cc1nc(NC(=O)c2ccccc2)sc1-c1csc(NCc2ccco2)n1	89*	30	0.7	2	0.1
COC(=O)c1ccccc1NC(=S)NC(=O)COc1ccc(C)cc1	x	x	x	1	x
COCCCn1c(N)c(-c2nc3ccccc3n2C)c2nc3ccccc3nc21	70*	66*	0.3	6	0.3
O=C(c1cccnc1Nc1ccc2c(c1)CCC2)N1CCOCC1	70*	5	0.9	0	0.3
Cc1cccc(-c2cc(C(=O)NCCCn3ccnc3)c3ccccc3n2)c1	87*	100*	0	4	0.1
CCOC(=O)c1[nH]c(COC(=O)C2CC(=O)N(Cc3ccccc3)C2)c(C(=O)OCC)c1C (stereo not given)	39	60*	0.4	10	0.6
Cc1cncn1CCc1nc2c3ccccc3nc(=S)n2[nH]1	x	x	x	-4	x
Cc1cc(Nc2cccc(F)c2)nc(-c2ccccc2O)n1	-3	-1	1	11	1
CCOC(=O)C(=O)Nc1nnc(Cc2ccc(OC)c(OC)c2)s1	x	x	x	-3	x
COCc1nc(-c2cc(Br)ccc2OC)no1	14	2	1	-3	0.9
Cc1ccccc1C(=O)NC(=S)NCC1CCCO1 (stereo not given)	32	20	0.8	3	0.7
SMILES	CYP2C19 inhib	CYP2C9 inh	CYP2C9 activ	EphB4 antag	CYP2C19 act
Cc1ccc(-c2noc(CN(C(=O)C(c3ccccc3)c3ccccc3)C(C)C)n2)cc1	22	66*	0.3	5	0.8
CCc1nc(Nc2ccccc2)c2oc3ccccc3c2n1	30	22	0.8	0	0.7
CC(N=c1ccccn1C(=O)Nc1ccc(Cl)cc1)c1ccco1 (stereo not given)	40	22	0.8	6	0.6
O=C(NCc1ccccc1)c1ccc2nc(-c3ccco3)c(-c3ccco3)nc2c1	36	77*	0.2	3	0.6
N#C/C(C(=O)c1ccccc1)=C1/SC=C(N)N1c1ccccc1	81*	92*	0.1	5	0.2
C#CCN(C#N)c1nc(NCC)nc(NC(C)C)n1	15	34	0.7	5	0.8
COCCNC(=O)C1=C(N)C(C(=O)Nc2ccc(C)c(S(=O)(=O)N3CCCCC3)c2)SC1=Nc1ccc(C)cc1C (stereo not given)	24	75*	0.2	1	0.8
N#Cc1ccccc1NC(=O)CSc1nnc(-c2ccccc2O)n1-c1ccccc1	33	64*	0.4	-2	0.7
O=C(Cc1ccccc1)N/N=C/c1cccs1	26	-3	1	-1	0.7
O=C(COC(=O)CSCC(=O)N1CCCCC1)NCc1ccc(F)cc1	51*	4	1	-1	0.5
CCCCN1C(=O)C(NC(=O)c2cccnc2)(C(F)(F)F)C2=C1CC(C)(C)CC2=O (stereo not given)	5	10	0.9	-1	1
COc1ccccc1-c1nn2c(-c3ccc(C(C)(C)C)cc3)nnc2s1	-2	56*	0.4	x	1
N=C1C(c2nc3ccccc3[nH]2)=C(O)CN1c1ccccc1	-16	-5	1.1	1	1.2
Cc1ccc(C(=O)N2c3ccc(F)cc3CCC2C)o1 (stereo not given)	53*	27	0.7	1	0.5
Cc1ccc(SCCNC(=S)Nc2cc(C)ccc2C)cc1	54*	42	0.6	1	0.5
COC(=O)c1[nH]c2ccc(C)cc2c1NS(=O)(=O)c1ccc(F)cc1	77*	36	0.6	-6	0.2
CC1CCN(C(=O)CCc2ccc(S(=O)(=O)NC(C)C)cc2)CC1	53*	46	0.5	5	0.5
O=C1Nc2ccccc2C12OCC(COc1ccc(Cl)cc1)O2 (stereo not given)	84*	20	0.8	6	0.2
CSc1nc(Oc2ccc3ccccc3c2)c2sccc2n1	20	87*	0.1	5	0.8
COC(=O)C1=C(C)NC(=O)NC1c1cccc(OC)c1OCc1ccccc1 (stereo not given)	19	77*	0.2	6	0.8
Cc1ccc(NC(=O)N(CCCN2CCOCC2)Cc2cc3cc4c(cc3[nH]c2=O)OCO4)cc1	16	9	0.9	-2	0.8
COc1ccc(N2C(=O)C3CCCN3C2c2ccc(Cl)cc2)cc1 (stereo not given)	7	16	0.8	-9	0.9
c1ccc(-n2nnnc2SCCCSc2nc3ccccc3s2)cc1	47	35	0.6	-1	0.5
Cc1cc(Nc2nc3ccccc3nc2Cl)n(-c2ccccc2)n1	44	28	0.7	-4	0.6
C=CCS/C(=N\n1cnc2ccccc2c1=O)N1CCCCC1	16	51*	0.5	2	0.8
Cc1nn(Cc2ccc(F)cc2)c(C)c1NC(=O)c1cnn2cccnc12	41	-12	1.1	-4	0.6
Cc1cc(Cl)ccc1NC(=S)NCCC(c1ccccc1)c1ccccc1	88*	85*	0.2	0	0.1
